# Compound activity as filed in PubChem.
# The list is not random: actives were taken first. Their share in the collection is about 8%.
# TSHR antag = antagonists of human thyroid stimulating hormone receptor; activity change, negative = inhibition, % at 11.5 µM; TSHR-expressing cells, TSH-stimulated cAMP HTRF, 2 h; hits give low values; 330,000 tested, 0.2% active;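 active = activity change below a set negative limit, meaning inhibition stronger than a set level, cut at about -70% in these data; inconclusive = activity change between two set negative limits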
#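 Read-out is FRET at 665 nm (cryptate excitation 337 nm) from a cryptate-tagged anti-cAMP antibody, competed by cell cAMP against cAMP-d2. Compounds are tested on freshly harvested TSHR cells challenged with 4nM TSH (EC80) for 2 hours at 37 deg C.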
# RORg inh = ROR gamma (mouse) transcription inhibition; P51450; Potency, µM (titrated, usually from 53.6 µM), for the others: at the top dose activity change, negative = inhibition, actives largely listed as inhibitors; 310,000 tested, 5.4% active; Drosophila S2 Gal4-RORgamma UAS-luciferase reporter, 20 h; note: potency is the fitted concentration of half-maximal effect; nearly all actives have a fitted effect of over 60% in size
#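 Using a luciferase readout, inhibitors were identified by reduced reporter activity in Drosophila cells coexpressing a copper-inducible Gal4–ROR gamma fusion and UAS-driven Photinus luciferase, incubated 20 hr after 700 uM copper sulfate.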
# Gal4-VP16 FLuc = Gal4-VP16 reporter inhibition counter-screen. Drosophila S2 Gal4-VP16 UAS-luciferase, luminescence, 20 h. Potency, µM (highest dose often 53.6 µM), for the others: at the top dose activity, negative = inhibition, most hits filed as inhibitors. 310,000 tested, 3.5% active. AID 2546;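 note: Gal4-VP16 expression switched on by copper sulfate through the metallothionein promoter; potency is the fitted concentration of half-maximal effect; nearly all actives have a fitted effect of over 50% in size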
# ELG1 repair inh = ELG1-dependent DNA repair inhibition. HEK293T ELG1-luciferase reporter, luminescence, 16 h; DNA damage induced by 5-fluorouridine. Potency, µM (top dose mostly 46.1 µM), inactives show at the highest dose activity change, negative = inhibition, most hits filed as inhibitors. 330,000 tested, 2.3% active; note: potency is the fitted concentration of half-maximal effect; nearly all actives have a fitted effect of over 55% in size
#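 Quantitative HTS, concentration-response format. 2,000 cells/well co-treated with 5-fluorouridine and compound, 16 hr in 5% CO2 at 37 °C; ONE-Glo luminescence read after 30 min.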
# Coupling enz = counter-screen for Giardia aldolase inhibitors: coupling enzyme system; AID 2472; coupling enzyme system counterscreen, AmpLite Red fluorescence; 290,000 tested, 0.67% active; activity change, negative = inhibition, % at 58.2 µM, hits read low; in the data active = activity change below about -30%
#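 Activity here indicates interference with the coupling reaction, not aldolase inhibition. Compounds at 57.5 uM final met coupling enzymes for 10 min at RT; substrate and AmpLite Red detection followed, with a 525/598 nm fluorescence read after 20 min.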
# ELG1 FLuc counter = luciferase inhibition in cell-free luciferin readout for ELG1 hits | shares compounds with ELG1 repair inh | cell-free firefly luciferase luminescence counter-screen, ViewLux | Potency, µM (series often up to 46.1 µM), inactives show top-dose activity change, negative = inhibition, hits mostly inhibitors | 350 tested, 3% active | AID 624247; note: potency is the fitted concentration of half-maximal effect
# ELG1 Luc conf = inhibits ELG1-dependent DNA repair in HEK293T cells, confirmed; shares compounds with ELG1 repair inh; HEK293T ELG1-luciferase levels, luminescence; cells co-treated with 5-fluorouridine; Potency, µM (doses to about 46.1 µM), inactives show at the top dose activity change, negative = inhibition, actives largely listed as inhibitors; 670 tested, 68% active; note: potency is the fitted concentration of half-maximal effect; nearly all actives have a fitted effect of over 55% in size
# Target sequence (Q96QE3 whole entry, looked up): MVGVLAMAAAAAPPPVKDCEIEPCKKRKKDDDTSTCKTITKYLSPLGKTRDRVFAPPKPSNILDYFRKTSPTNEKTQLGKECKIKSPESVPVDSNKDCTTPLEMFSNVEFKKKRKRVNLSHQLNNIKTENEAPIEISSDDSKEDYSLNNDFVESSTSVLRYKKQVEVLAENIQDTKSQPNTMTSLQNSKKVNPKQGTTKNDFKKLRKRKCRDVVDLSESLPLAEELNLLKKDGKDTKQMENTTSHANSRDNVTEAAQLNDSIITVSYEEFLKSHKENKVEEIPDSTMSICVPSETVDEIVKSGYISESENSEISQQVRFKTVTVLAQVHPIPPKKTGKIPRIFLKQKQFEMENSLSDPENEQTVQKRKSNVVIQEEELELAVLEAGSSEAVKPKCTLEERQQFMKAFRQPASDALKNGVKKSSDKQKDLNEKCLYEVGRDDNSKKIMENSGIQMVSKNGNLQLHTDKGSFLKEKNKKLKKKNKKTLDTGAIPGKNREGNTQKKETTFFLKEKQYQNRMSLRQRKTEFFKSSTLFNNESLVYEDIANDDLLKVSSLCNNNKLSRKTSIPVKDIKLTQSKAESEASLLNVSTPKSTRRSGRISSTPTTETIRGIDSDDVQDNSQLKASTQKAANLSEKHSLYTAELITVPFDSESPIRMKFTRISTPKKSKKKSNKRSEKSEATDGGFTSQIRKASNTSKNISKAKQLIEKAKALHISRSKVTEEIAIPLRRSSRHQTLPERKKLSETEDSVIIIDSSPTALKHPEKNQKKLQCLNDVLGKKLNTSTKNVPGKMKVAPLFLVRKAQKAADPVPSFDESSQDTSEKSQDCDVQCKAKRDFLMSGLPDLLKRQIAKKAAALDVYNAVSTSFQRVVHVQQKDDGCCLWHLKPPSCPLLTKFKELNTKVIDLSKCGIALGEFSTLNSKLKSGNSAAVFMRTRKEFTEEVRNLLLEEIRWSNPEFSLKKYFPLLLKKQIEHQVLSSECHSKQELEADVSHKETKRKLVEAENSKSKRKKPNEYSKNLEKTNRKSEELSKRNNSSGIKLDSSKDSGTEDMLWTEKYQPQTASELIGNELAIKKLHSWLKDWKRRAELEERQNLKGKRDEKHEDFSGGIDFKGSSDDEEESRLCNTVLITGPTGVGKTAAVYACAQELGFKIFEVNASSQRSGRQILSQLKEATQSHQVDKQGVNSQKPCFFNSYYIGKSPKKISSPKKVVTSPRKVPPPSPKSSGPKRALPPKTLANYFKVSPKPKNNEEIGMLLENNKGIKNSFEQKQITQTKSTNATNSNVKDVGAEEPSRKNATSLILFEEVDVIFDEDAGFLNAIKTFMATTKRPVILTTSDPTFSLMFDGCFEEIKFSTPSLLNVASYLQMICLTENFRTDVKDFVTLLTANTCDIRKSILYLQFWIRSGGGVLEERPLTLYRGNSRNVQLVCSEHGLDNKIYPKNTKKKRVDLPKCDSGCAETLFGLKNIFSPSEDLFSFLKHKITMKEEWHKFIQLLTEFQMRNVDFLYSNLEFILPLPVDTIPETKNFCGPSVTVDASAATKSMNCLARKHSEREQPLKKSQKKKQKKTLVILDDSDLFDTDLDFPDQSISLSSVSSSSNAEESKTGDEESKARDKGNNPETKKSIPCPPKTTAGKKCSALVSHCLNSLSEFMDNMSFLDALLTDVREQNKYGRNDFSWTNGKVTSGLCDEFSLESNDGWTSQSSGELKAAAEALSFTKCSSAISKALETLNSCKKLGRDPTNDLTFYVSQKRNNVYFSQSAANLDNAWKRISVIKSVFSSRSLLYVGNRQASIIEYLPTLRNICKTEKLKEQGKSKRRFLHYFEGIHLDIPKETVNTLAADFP
# ELG1 MMS Luc = MMS-stimulated human ELG1 repair inhibition, confirmed; Potency, µM (series often up to 46.1 µM), for inactives: top-dose activity change, negative = inhibition, hits mostly inhibitors; 670 tested, 53% active; shares compounds with ELG1 repair inh; HEK293T luciferase-tagged ELG1 level, MMS stimulated; note: potency is the fitted concentration of half-maximal effect; nearly all actives have a fitted effect of over 60% in size
# ELG1 5FU viab = confirmation of ELG1 repair inhibitors: viability with 5FU; shares compounds with ELG1 repair inh; Potency, µM (top dose mostly 46.1 µM), without a hit: at the top dose activity change, negative = viability loss, hits mostly cytotoxic; AID 624250; 670 tested, under 10 active; cell viability with 5-FU, ELG1-dependent repair;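 note: ELG1-luc HEK293T cells cotreated with 5-fluorouridine at 10 µM final; potency is the fitted concentration of half-maximal effect; viability measured 16 h after compound addition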
# ELG1 MMS cell = confirmation of ELG1 repair inhibitors: viability with MMS | Potency, µM (titrated, usually from 46.1 µM), for inactives: at the top dose activity change, negative = viability loss, hits mostly cytotoxic | shares compounds with ELG1 repair inh | Cell viability with MMS, ELG1-dependent DNA repair | 670 tested, 33% active;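 note: ELG1-luc HEK293T cells co-treated with 10 µM MMS; potency is the fitted concentration of half-maximal effect; viability read 16 h after compound addition; nearly all actives have a fitted effect of over 60% in size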
# ELG1 unstim viab = unstimulated viability counter-screen for ELG1 repair hits | shares compounds with ELG1 repair inh | cell viability counter-screen, unstimulated, luminescence | Potency, µM (top dose mostly 45.9 µM), without a hit: top-dose activity change, negative = loss of viability, most hits filed as cytotoxic | 900 tested, 8% active | AID 624252;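 note: potency is the fitted concentration of half-maximal effect; compound exposure lasted 16 hours before reading; nearly all actives have a fitted effect of over 55% in size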
# FLuc enzyme = counter-screen for ELG1 repair inhibitors: firefly luciferase inhibition; shares compounds with ELG1 repair inh; AID 624253; 350 tested, 10% active; purified firefly luciferase, luminescence counter-screen; Potency, µM (doses to about 57.5 µM), for the others: at the top dose activity, negative = inhibition, most hits filed as inhibitors; note: potency is the fitted concentration of half-maximal effect
# * hit, by the source's call; ? = inconclusive; / = no result shown. Unless noted, calls come from the whole dose curve; as a rule, active = well fitted curve in the direction sought with a large enough effect; inconclusive = small, poorly fitted or top-dose-only effect, or another doubt; inactive = no such curve, though single readings can be large; an effect the other way counts as inactive or inconclusive. % is set by controls: 0 for no effect and ±100 for the full control effect.
SMILES,TSHR antag,RORg inh,Gal4-VP16 FLuc,ELG1 repair inh,Coupling enz,ELG1 Luc conf,ELG1 MMS Luc,ELG1 5FU viab,ELG1 MMS cell,ELG1 unstim viab,others
O=C(CSc1ccc2nnc(-c3cccc(F)c3)n2n1)N1CCCc2ccccc21,-8,23%,-3%,12µM*,4,14µM*,?,10%,6%,-5%,ELG1 FLuc counter=-5%;FLuc enzyme=-1%
Cn1c(=O)c2c(nc(SCCN3CCCCC3)n2C)n(C)c1=O,-6,-23%,-11%,2%,2,/,/,/,/,/,
Cc1sc2nc(CSC(C)C(=O)N3CCOCC3)[nH]c(=O)c2c1C (stereo unspecified),7,-12%,4%,-2%,-2,/,/,/,/,/,
COc1ccccc1N1CCN(CC(=O)Nc2ccccc2C(=O)NC(C)c2ccccc2)CC1 (stereo unspecified),-2,/,/,2.9µM*,/,7.9µM*,7%,?,-3%,?,
Cn1cccc1C(=O)OCC(=O)Nc1ccc2c(c1)OCCO2,2,/,/,?,/,/,/,/,/,?,ELG1 FLuc counter=3%;FLuc enzyme=2.1µM*
COc1cc(NC(=O)C2CCCN(c3ncnc4c3nc3n4CCCCC3)C2)cc(OC)c1OC (stereo unspecified),15,6%,-23%,1.8µM*,-3,4.5µM*,9%,?,7%,0%,ELG1 FLuc counter=9%;FLuc enzyme=1%
COc1ccc(OC)c(NC(=O)C2CCN(C(=O)C3CC(=O)N(c4ccc(C)cc4)C3)CC2)c1 (stereo unspecified),-6,23%,-8%,-7%,2,/,/,/,/,/,
CC(C)CCn1c(CN2CCN(Cc3ccccc3)CC2)nc2c1c(=O)n(C)c(=O)n2C,-13,15%,-2%,?,3,/,/,/,/,/,
Cc1ccccc1CN1C(=O)c2ccccc2S(=O)c2ccc(C(=O)NCCCN3CCOCC3)cc21 (stereo unspecified),-10,-6%,-10%,22%,6,/,/,/,/,/,
CC(=O)c1cc2c(cc1NC(=O)CSc1nc3ccccc3o1)OCO2,/,?,9%,?,1,/,/,/,/,10%,ELG1 FLuc counter=67%;FLuc enzyme=4%
C=C(C)/C=N/NC(=S)Nc1ccc(S(=O)(=O)N2CCOCC2)cc1,6,?,?,?,-10,/,/,/,/,/,
O=C(Cc1cccs1)N[C@@H]1c2ccccc2CC[C@@H]1OCc1ccccc1,6,/,/,16%,/,/,/,/,/,/,
CC(C)(C)n1nnnc1C(c1ccc(C(F)(F)F)cc1)N(Cc1ccc(F)cc1)Cc1ccco1 (stereo unspecified),2,?,?,-5%,-2,/,/,/,/,/,
O=C(NC(=S)Nc1ccc(CN2CCOCC2)cc1)c1ccc2c(c1)OCCO2,-11,?,?,?,4,/,/,/,/,/,
c1ccc(-c2cc3cc4c(cc3cn2)OCO4)cc1,-36,/,/,?,/,/,/,/,/,?,
